Compounds with a hit are over-represented: about 12% of the library has one in this group of screens.
PLK1 PBD block – blocks phosphopeptide binding to human PLK1 polo-box domain; Plk1 PBD binding of FITC phosphopeptide, fluorescence polarization; 360,000 compounds, 2.8% hits; P53350; Potency, µM, for inactives: max response, negative = inhibition, most hits filed as inhibitors; also: series mostly up to about 57 µM; % is scaled to controls: 0 for no effect and ±100 for the full control effect; nearly all actives have a fitted effect of over 65% in size
Target sequence (P53350 whole entry, looked up, the tested form may be a part): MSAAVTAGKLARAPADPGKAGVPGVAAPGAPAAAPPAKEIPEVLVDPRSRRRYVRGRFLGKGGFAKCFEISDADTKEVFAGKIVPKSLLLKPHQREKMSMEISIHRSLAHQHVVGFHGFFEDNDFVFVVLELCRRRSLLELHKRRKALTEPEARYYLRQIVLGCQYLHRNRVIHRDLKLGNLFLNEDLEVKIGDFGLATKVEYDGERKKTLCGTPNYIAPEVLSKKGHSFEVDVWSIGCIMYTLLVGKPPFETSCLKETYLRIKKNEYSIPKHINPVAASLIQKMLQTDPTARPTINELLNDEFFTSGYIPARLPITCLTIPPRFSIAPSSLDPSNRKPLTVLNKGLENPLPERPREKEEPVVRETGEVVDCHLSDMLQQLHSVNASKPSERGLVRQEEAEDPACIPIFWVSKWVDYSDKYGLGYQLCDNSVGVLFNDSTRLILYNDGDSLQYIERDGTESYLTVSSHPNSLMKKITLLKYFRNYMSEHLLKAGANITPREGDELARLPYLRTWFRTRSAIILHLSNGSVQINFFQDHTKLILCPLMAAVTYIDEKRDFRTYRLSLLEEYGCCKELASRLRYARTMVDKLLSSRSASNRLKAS
HP1b chromo inh – inhibitors of HP1-beta chromodomain binding to methylated histone tails; Potency, µM (top dose mostly 114 µM), for the others: top-dose activity change, negative = inhibition, most hits filed as inhibitors; AID 540317; AlphaScreen HP1-beta / biotin-H3K9me3 peptide binding; 390,000 compounds, 0.56% hits; P83916; also: nearly all actives have a fitted effect of over 70% in size
Target sequence (P83916 whole entry, looked up): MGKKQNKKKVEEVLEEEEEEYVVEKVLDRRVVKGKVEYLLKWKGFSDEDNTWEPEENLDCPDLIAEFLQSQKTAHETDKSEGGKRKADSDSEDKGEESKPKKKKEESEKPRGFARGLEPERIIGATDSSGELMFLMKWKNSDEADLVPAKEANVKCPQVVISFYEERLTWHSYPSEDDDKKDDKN
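Compound inhibition of the preformed complex between 50 nM HP1-beta and 50 nM biotinylated H3K9me3 peptide was read by AlphaScreen. Buffer was PBS pH 7.4 with 0.01% Tween-20. Incubations ran 30 min at room temperature, with 10 ug/mL donor/acceptor beads.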
Sfp PPTase inh – inhibitors of Bacillus subtilis Sfp phosphopantetheinyl transferase | Q9F4F7 | Biochemical Sfp PPTase activity, qHTS | Potency, µM, for the others: largest response in the series, negative = inhibition, actives largely listed as inhibitors | 310,000 compounds, 3.5% hits | AID 1490;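 also: the enzyme is Sfp with the accession as filed and its product quenches rhodamine fluorescence; 0% = enzyme reaction without inhibitor and -100% = no enzyme wells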
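Compounds were incubated with enzyme (final 15 nM) for 15 min at room temperature before substrate addition started the reaction. Fluorescence at 525 nm excitation, 598 nm emission was recorded immediately and after 30 minutes.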
G9a block – inhibitors of human histone lysine methyltransferase G9a | Potency, µM (top dose mostly 102 µM), without a hit: top-dose activity, negative = inhibition, actives largely listed as inhibitors | G9a H3K9 monomethylation, AlphaScreen, 2 h | AID 504332 | Q96KQ7 | 350,000 compounds, 8.8% hits; also: % is scaled to controls: 0 for no effect and ±100 for the full control effect; nearly all actives have a fitted effect of over 75% in size
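G9a (20 nM) was preincubated 15 min with compound, then reacted 2 h at room temperature with 500 nM biotin-H3K9 peptide and 20 µM SAM. Monomethyl-H3K9 detected by AlphaScreen using anti-H3K9me1 antibody.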
JMJD2A Tudor – blocks the human JMJD2A Tudor domain. AlphaScreen JMJD2A-Tudor / H3K4me3 peptide binding. O75164. Potency, µM (series often up to 114 µM), inactives show top-dose activity change, negative = inhibition, actives largely listed as inhibitors. 390,000 compounds, 4.4% hits; also: % is scaled to controls: 0 for no effect and ±100 for the full control effect; nearly all actives have a fitted effect of over 50% in size
BAZ2B block – inhibitors of human BAZ2B bromodomain. Potency, µM (top dose mostly 114 µM), without a hit: top-dose activity change, negative = inhibition, most hits filed as inhibitors. AlphaScreen BAZ2B-H3K14Ac peptide displacement. 360,000 compounds, 4.4% hits. Q9UIF8; also: % is scaled to controls: 0 for no effect and ±100 for the full control effect; nearly all actives have a fitted effect of over 60% in size
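BAZ2B (50 nM) with biotin-H3(5-23)K14Ac peptide (50 nM) in PBS pH 7.4, 0.01% Tween-20, preformed 30 min, then compound 30 min at room temperature; top concentration 110uM. AlphaScreen streptavidin donor/nickel chelate acceptor beads (10 ug/mL final), 20 min dark, signal read.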
* marks the source's active call; other numbers are inactive results; ? = inconclusive; . = no result given; [ ] = remark or other dose. Calls follow the shape of the dose curve; as a rule, active = well fitted curve in the direction sought with a large enough effect; inconclusive = small, poorly fitted or top-dose-only effect, or another doubt; inactive = no such curve, though single readings can be large; an effect the other way counts as inactive or inconclusive. Potency is read from the fitted curve at half-maximal effect.

SMILES	PLK1 PBD block	HP1b chromo inh	Sfp PPTase inh	G9a block	JMJD2A Tudor	BAZ2B block
O=C(NNC(=O)C1COc2ccccc2O1)c1ccccc1O (stereo not given)	1.2%	38.1%	.	7.6%	-6.9%	3.4%
CN(C)CCCCOc1ccc(F)cc1	?	?	-1.6%	8.91µM*	0.891µM*	79.4µM*
Cn1c(=O)[nH]c(=O)c2c1nc(CN1CCN(c3ccccc3)CC1)n2Cc1c(F)cccc1Cl	.	22.6%	.	?	-15.6%	-8.5%
COC(=O)c1cn(NC(=O)c2cnccn2)c(=O)c2ccccc12	3.7%	20.8%	9.4%	?	11.2µM*	7.08µM*
Cc1ccc(Cl)cc1NC(=O)CCn1c(=O)c2cccn2c2cccnc21	.	54.2%	.	3.5%[59 µM]	-1.5%	0.5%
O=C(CN1c2cccc3cccc(c23)S1(=O)=O)Nc1ccc(S(=O)(=O)N2CCOCC2)cc1	-13.1%	2.4%	?	7.94µM*	-25.3%	-38.8%
O=C(Nc1ccc2nc(SCC(=O)N3CCOCC3)sc2c1)c1cccc(Cl)c1	.	52.3%	.	1.0%[59 µM]	-7.3%	-2.8%
O=C(NCc1ccccn1)/C(=N/O)c1ccccc1	3.36µM*	-5.4%	-7.2%	15.5%	-35.6%[11.4 µM]	-0.8%
O=C(O)c1ccc(N/N=C/c2ccc3c(c2)OCO3)cc1	-0.3%	21.8%	-0.9%	.	-16.1%	-22.0%
O=C(NNc1nc(-c2ccccc2)cs1)c1cccs1	-7.2%	22.2%	?	5.6%[59 µM]	-26.6%	?
CCOC(=O)c1cnc(-n2nc(C)cc2C)nc1Nc1ccc(C)cc1	-2.3%	39.7%	2.4%	?	-22.2%	-8.7%
CC(C)(C)Sc1ccc2nc3c(n2c1)CCCC3	-3.6%	3.9%	-11.7%	50.1µM*	-29.8%	?
c1cc2ccc3ccc(CN4CCOCC4)c4ccc(c1)c2c34	-2.6%	67.6%	-12.6%	2.1%[59 µM]	2.2%	31.2%
C=CCNC(=O)c1ccc(-c2nc(-c3ccc(Cl)cc3Cl)cs2)cc1	-1.5%	24.5%	-9.3%	-41.1%[12.7 µM]	-10.8%	16.1%
COc1ccc(NS(=O)(=O)c2ccc(C(=O)N3CCN(c4ccc(F)cc4)CC3)cc2)cc1	2.4%	21.8%	.	.	-28.8%	.
CSc1ccc(-c2nc3cnccn3c2Nc2ccc3c(c2)OCO3)cc1	-6.3%	44.7µM*	?	44.7µM*	?	11.2µM*
CCOC(=O)N1CCN(C(=O)CN(C)S(=O)(=O)c2ccc(Cl)cc2)CC1	-2.7%	-2.1%	18.7%	27.8%	-6.0%	-0.8%
Cc1cccc(NC(=O)c2ccccc2O)c1C	-1.3%	28.1%	12.8%	3.2%[2.33 µM]	-16.0%	-9.4%
O=C(NCc1ccco1)c1cccc2c1C(=O)c1ccc(N3CCC(Cc4ccccc4)CC3)cc1S2(=O)=O	?	29.8%	.	.	-20.1%	.
O=C(c1ccncc1)N1CCC2(CC1)CN(c1ccccc1)C2	.	.	-5.5%	28.3%[12.7 µM]	.	.
COCCn1c(SCC(=O)Nc2cc(Cl)ccc2OC)nc2c([nH]c3ccccc32)c1=O	.	43.6%[57 µM]	.	11.1%[59 µM]	-9.7%	28.5%
CCSc1ncnc2sc3c(c12)CCC3	-0.6%	110.5%	6.1%	63.6%	65.7%	60.9%
COc1ccc(C2Nc3ccccc3C(=O)N2CC(C)(C)C)cc1COc1ccc(NC(C)=O)cc1 (stereo not given)	.	.	.	.	56.2µM*	.
COc1cccc(/C=C2/SC(=O)N(CC(=O)N3CCc4ccccc4C3)C2=O)c1OCC(=O)O	-15.7%	41.7%	56.2µM*	-35.2%[59 µM]	-5.1%	1.1%
CN(CC(=O)Nc1ccc(F)cc1)C(=O)c1cc(-c2ccco2)nc2ccccc12	?	-13.6%	.	-10.2%[0.501 µM]	?	39.8µM*
SMILES	PLK1 PBD block	HP1b chromo inh	Sfp PPTase inh	G9a block	JMJD2A Tudor	BAZ2B block
CC(=O)OCCn1c([N+](=O)[O-])cnc1C=[N+]([O-])C1CCCCC1	-1.2%	.	.	.	.	.
CN(C)CCN(C(=O)c1ccc(S(=O)(=O)N(C)c2ccccc2)cc1)c1nc2cc3c(cc2s1)OCCO3	2.3%	-10.6%	0.6%	39.8µM*	?	?
COCCN(Cc1cc2cc(C)ccc2[nH]c1=O)S(=O)(=O)c1ccc(Cl)cc1	-8.6%	66.6%	20.8%	?	-4.1%	-16.4%[57.1 µM]
COC(=O)c1ccc(NCc2c(O)ccc(O)c2Br)cc1Cl	?	10µM*	.	.	3.55µM*	.
COC(=O)[C@]1(C)N[C@H](CN(C)C(=O)COc2ccccc2)[C@@H]2C(=O)N(C)C(=O)[C@@H]21	2.4%	54.0%	.	.	-23.9%	.
C/C(=N\Nc1nccnc1Cl)c1ccc(F)cc1	1.5%	10.9%	22.4µM*	-4.6%[0.501 µM]	6.9%	-18.9%
Cc1ccc(-n2c(Cc3noc4ccccc34)n[nH]c2=S)cc1	-14.5%	29.6%	0.5%	.	?	?
COc1cc(/C=c2/sc3nc(-c4ccccc4)c(-c4ccccc4)n3c2=O)cc(OC)c1OC	1.0%	-8.2%	16.5%	?	-17.3%	-35.5%
COc1ccc(C=C2Cc3ccccc3C2=O)cc1	-16.1%	.	.	.	.	.
CCOC(=O)CSc1nnc(CNc2ccccc2Cl)n1-c1ccccc1	-8.4%	16.8%	-1.8%	-9.0%[59 µM]	?	.
COc1ccc(N2CCN(c3oc(Cc4ccccc4)nc3C#N)CC2)cc1	-2.2%	-58.4%	0.6%	?	20µM*	8.91µM*
Cc1ccc(CSc2cc(C)[nH]c(=O)n2)cc1	-15.7%	4.5%[57 µM]	1.8%	2.5%	-28.3%	50.1µM*
COc1ccccc1NS(=O)(=O)c1cc(N=N/C(C(=O)Nc2ccc(Cl)cc2)=C(/C)O)ccc1C	7.0%	7.1%	.	.	-28.7%	.
CCOC(=O)c1cccc(NC(=O)C2CCCN(S(=O)(=O)c3ccc4c(c3)oc(=O)n4C)C2)c1 (stereo not given)	.	49.5%	.	10.3%[59 µM]	-3.0%	-13.9%
COc1ccc(-c2ccc3c(c2)c(Sc2ccccc2)c(-c2ccccc2)n3C)cn1	0.9%	.	.	.	.	.
Cc1ccc(NC(=O)CN2CCCN(S(=O)(=O)c3ccc(Br)s3)CC2)cc1	-13.2%	35.5%	-2.7%	50.1µM*	-20.8%	-2.5%
O=C(CN1CCN(c2ccccc2Cl)CC1)NC1CCCc2ccccc21 (stereo not given)	-4.2%	?	?	8.91µM*	1µM*	20µM*
CCOC(=O)/C(=C/c1ccc(OC(=O)c2ccccc2)cc1)C(C)=O	5.32µM*	49.9%	?	44.7µM*	8.5%	4.3%
O=C(Cn1c(SCc2ccccc2F)nc2cccnc21)Nc1ccc(F)c(Cl)c1	.	26.3%	.	?	-16.2%	0.3%
O=C(c1cc2ccccc2o1)N1CCN(c2ccccn2)CC1	0.6%	?	-2.3%	1.4%	3.4%	?
COc1cccc(C(=O)Nc2ccc(-c3cn4cccnc4n3)cc2)c1OC	.	58.6%	.	16.2%[59 µM]	-19.2%	-18.1%
CCCCNS(=O)(=O)c1ccc2nc(SCC(=O)c3ccc(C#N)cc3)[nH]c2c1	-24.3%	0.5%	-9.4%	31.6µM*	-34.6%	0.3%

Screens: PubChem, National Center for Advancing Translational Sciences (NCATS)
